From PubChem BioAssay (NCI)
Compounds without any hit were thinned out: in the full panel of roughly 83,000, 20% have a hit.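 Compound tested at a single concentration for 48 hours in 96-well plates; a percent growth value below 10 was scored as active.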 Calls of active or inactive are those of the source.

How the values were obtained:
Experiment in all cases: NCI-60 one-dose screen, 48 h (100 = growth as untreated, 0 = no growth, -100 = all killed)
Settings in all cases: 10 µM unless noted
HCT-15 colon = test system: HCT-15 colon
HT29 colon = test system: HT29 colon
SNB-75 CNS = test system: SNB-75 CNS
SNB-19 CNS = test system: SNB-19 CNS
PC-3 prostate = test system: PC-3 prostate
SK-MEL-5 melanoma = test system: SK-MEL-5 melanoma
UACC-62 melanoma = test system: UACC-62 melanoma
LOX IMVI melanoma = test system: LOX IMVI melanoma
SK-MEL-28 melanoma = test system: SK-MEL-28 melanoma
SK-MEL-2 melanoma = test system: SK-MEL-2 melanoma
SN12C renal = test system: SN12C renal
UO-31 renal = test system: UO-31 renal
TK-10 renal = test system: TK-10 renal
ACHN renal = test system: ACHN renal
CAKI-1 renal = test system: CAKI-1 renal
A498 renal = test system: A498 renal
MOLT-4 leukemia = test system: MOLT-4 leukemia
U251 CNS = test system: U251 CNS
EKVX NSCLC = test system: EKVX NSCLC
CCRF-CEM leukemia = test system: CCRF-CEM leukemia

Measured: growth

Cc1nn(-c2ccccc2)c2nc(N)c(C3=NCCO3)nc12
inactive: HCT-15 colon 98% | HT29 colon 100% | SNB-75 CNS 73.1% | SNB-19 CNS 100% | PC-3 prostate 81.4% | SK-MEL-5 melanoma 97.4% | UACC-62 melanoma 96.5% | LOX IMVI melanoma 94.7% | SK-MEL-28 melanoma 103% | SK-MEL-2 melanoma 111% | SN12C renal 96.8% | UO-31 renal 73.5% | TK-10 renal 128% | ACHN renal 83% | CAKI-1 renal 78.4% | A498 renal 92.1% | MOLT-4 leukemia 101%

CC(=O)O[C@H]1CC[C@@]2(C)C(=CC[C@@H]3[C@@H]2CC[C@]2(C)C(c4cccnc4)=CC[C@@H]32)C1
inactive: HCT-15 colon 51.4% | HT29 colon 22.1% | SNB-75 CNS 51% | SNB-19 CNS 72.3% | U251 CNS 53% | SK-MEL-5 melanoma 20.9% | UACC-62 melanoma 44.1% | LOX IMVI melanoma 63.4% | SK-MEL-28 melanoma 44.4% | SK-MEL-2 melanoma 23.6% | EKVX NSCLC 49.5% | SN12C renal 96.7% | UO-31 renal 33.5% | TK-10 renal 90.8% | ACHN renal 44.7% | A498 renal 91.5% | CCRF-CEM leukemia 48.3% | MOLT-4 leukemia 46%

C[C@]12CC[C@H](O)CC1=CC[C@@H]1[C@@H]2CC[C@]2(C)C(c3cccnc3)=CC[C@@H]12
inactive: HCT-15 colon 56.8% | HT29 colon 24% | SNB-75 CNS 52.4% | SNB-19 CNS 72.7% | U251 CNS 67% | SK-MEL-5 melanoma 25.9% | UACC-62 melanoma 53.2% | LOX IMVI melanoma 74.5% | SK-MEL-28 melanoma 33.8% | SK-MEL-2 melanoma 27.6% | EKVX NSCLC 38.8% | SN12C renal 91% | TK-10 renal 93.6% | ACHN renal 61% | A498 renal 64.4% | MOLT-4 leukemia 34.1%

COc1cc(/C(Cl)=C/C=C/C(=O)c2c(C)[n+]([O-])c3ccc(Cl)cc3[n+]2[O-])cc(OC)c1OC
inactive: HCT-15 colon 11.5% | HT29 colon 14.1% | SNB-75 CNS 19.8% | SNB-19 CNS 51.2% | PC-3 prostate 40% | SK-MEL-5 melanoma 14.2% | UACC-62 melanoma 21.2% | SK-MEL-28 melanoma 33.5% | SK-MEL-2 melanoma 28.5% | EKVX NSCLC 89.3% | SN12C renal 31.9% | UO-31 renal 45.7% | TK-10 renal 71.6% | ACHN renal 26.9% | CAKI-1 renal 41.3% | A498 renal 85.1% | MOLT-4 leukemia 12.4%
active: LOX IMVI melanoma -18.3% | CCRF-CEM leukemia 8.02%

CN1CCN(CCCOc2ccc3ncnc(Nc4ccc(OCc5cccc(F)c5)c(Cl)c4)c3c2)CC1
inactive: SNB-75 CNS 65.1% | EKVX NSCLC 30.7% | A498 renal 26.1%
active: HCT-15 colon -50.8% | HT29 colon -49.5% | SNB-19 CNS 3.46% | PC-3 prostate -18.9% | SK-MEL-5 melanoma -98.2% | UACC-62 melanoma -57.8% | LOX IMVI melanoma -92.9% | SK-MEL-28 melanoma -86.6% | SK-MEL-2 melanoma -40.1% | SN12C renal 3.1% | UO-31 renal -4.76% | TK-10 renal -18% | ACHN renal -50.7% | CAKI-1 renal -62.5% | CCRF-CEM leukemia 2.72% | MOLT-4 leukemia -12.8%

O=[N+]([O-])c1cc([N+](=O)[O-])c(N2CCCC2)cc1NN=C(c1ccc(O)cc1)c1ccc(O)cc1
active: SK-MEL-2 melanoma -47.6% | UO-31 renal -78.1%
inactive: HCT-15 colon 46.9% | HT29 colon 78.2% | SNB-75 CNS 71.8% | SNB-19 CNS 37.3% | U251 CNS 68.5% | SK-MEL-5 melanoma 18.8% | UACC-62 melanoma 63.1% | LOX IMVI melanoma 41.6% | SK-MEL-28 melanoma 97.1% | EKVX NSCLC 90.5% | SN12C renal 128% | TK-10 renal 131% | ACHN renal 46.9% | CAKI-1 renal 91.9% | A498 renal 122% | CCRF-CEM leukemia 55.3% | MOLT-4 leukemia 57.3%

Cc1ccc(-c2c3c(N)c4c(nc3nc3c2c(C)nn3-c2ccccc2)CCC4)cc1
active: HT29 colon 3.96% | LOX IMVI melanoma -31%
inactive: HCT-15 colon 15% | SNB-75 CNS 105% | SNB-19 CNS 99.4% | PC-3 prostate 91.1% | SK-MEL-5 melanoma 90.4% | UACC-62 melanoma 99.8% | SK-MEL-28 melanoma 70.2% | SK-MEL-2 melanoma 88.6% | SN12C renal 94.1% | UO-31 renal 50.5% | TK-10 renal 100% | ACHN renal 12% | CAKI-1 renal 99.2% | A498 renal 107%

CC(=O)Nc1cc(C(c2ccccc2)c2ccccc2)cc(C(c2ccccc2)c2ccccc2)c1C
inactive: HCT-15 colon 50.5% | HT29 colon 47.8% | SNB-75 CNS 34.2% | SNB-19 CNS 71.4% | U251 CNS 46.8% | PC-3 prostate 15.4% | UACC-62 melanoma 50% | LOX IMVI melanoma 53% | SK-MEL-2 melanoma 27% | EKVX NSCLC 61.4% | SN12C renal 69.7% | UO-31 renal 49.3% | TK-10 renal 84.3% | ACHN renal 51.1% | CAKI-1 renal 49.2% | CCRF-CEM leukemia 34.1%
active: MOLT-4 leukemia 8.92%

COc1cc(/C=C/C(=O)c2c(C)n([O-])c3ccc(Cl)cc3[n+]2=O)cc(OC)c1OC
active: CCRF-CEM leukemia -34.2% | MOLT-4 leukemia -34.8%
inactive: HCT-15 colon 59% | HT29 colon 102% | SNB-75 CNS 75.8% | SNB-19 CNS 83.1% | U251 CNS 80.1% | PC-3 prostate 89.5% | UACC-62 melanoma 82.9% | LOX IMVI melanoma 68.9% | SK-MEL-2 melanoma 61.8% | EKVX NSCLC 65.8% | SN12C renal 80.1% | TK-10 renal 103% | ACHN renal 79.6% | CAKI-1 renal 107% | A498 renal 98.2%

O=C(N/N=C/c1cccc([N+](=O)[O-])c1)c1ccc(Br)o1
active: UO-31 renal -25.2%
inactive: HCT-15 colon 127% | HT29 colon 105% | SNB-75 CNS 98.5% | SNB-19 CNS 83.5% | U251 CNS 110% | SK-MEL-5 melanoma 97.3% | UACC-62 melanoma 102% | LOX IMVI melanoma 112% | SK-MEL-28 melanoma 133% | SK-MEL-2 melanoma 103% | EKVX NSCLC 103% | SN12C renal 142% | TK-10 renal 129% | ACHN renal 156% | CAKI-1 renal 98.3% | A498 renal 129% | CCRF-CEM leukemia 78.2% | MOLT-4 leukemia 132%

Cc1cn(C(C=O)OC(C=O)CO)c(=O)[nH]c1=O (configuration not stated)
inactive: HCT-15 colon 102% | HT29 colon 110% | SNB-75 CNS 75.1% | SNB-19 CNS 101% | PC-3 prostate 102% | SK-MEL-5 melanoma 105% | UACC-62 melanoma 106% | LOX IMVI melanoma 103% | SK-MEL-28 melanoma 99.1% | SK-MEL-2 melanoma 104% | SN12C renal 102% | UO-31 renal 88.6% | TK-10 renal 103% | ACHN renal 107% | CAKI-1 renal 105% | A498 renal 111% | CCRF-CEM leukemia 98.4% | MOLT-4 leukemia 104%

COc1ccc2c(c1)[n+](=O)c(C(=O)/C=C/c1cc(OC)c(OC)c(OC)c1)c(C)n2[O-]
active: CCRF-CEM leukemia -63.6%
inactive: HCT-15 colon 49.2% | HT29 colon 85.2% | SNB-75 CNS 62.2% | SNB-19 CNS 67.1% | U251 CNS 55.6% | PC-3 prostate 59.9% | UACC-62 melanoma 64.7% | SK-MEL-28 melanoma 69.1% | SK-MEL-2 melanoma 57.2% | EKVX NSCLC 61% | SN12C renal 71.5% | TK-10 renal 120% | ACHN renal 65.9% | CAKI-1 renal 105% | A498 renal 77.1% | MOLT-4 leukemia 13.2%

Cc1ccc(-c2c3c(N)nc(-c4ccncc4)nc3nc3c2c(C)nn3-c2ccccc2)cc1
inactive: HCT-15 colon 45% | HT29 colon 21.8% | SNB-75 CNS 22.5% | SNB-19 CNS 88.4% | PC-3 prostate 62.8% | SK-MEL-5 melanoma 55.3% | UACC-62 melanoma 58.3% | SK-MEL-28 melanoma 30.4% | SN12C renal 26.8% | UO-31 renal 93.4% | TK-10 renal 12.3% | ACHN renal 53.2% | CAKI-1 renal 72.5% | A498 renal 82.7% | MOLT-4 leukemia 65.3%
active: LOX IMVI melanoma 8.73% | SK-MEL-2 melanoma -7.11%

Cc1ccc2nc(-c3ccc(N(C)C)c(Br)c3)cn2c1
inactive: HCT-15 colon 33.9% | HT29 colon 72.8% | SNB-75 CNS 103% | SNB-19 CNS 99.4% | U251 CNS 49.1% | PC-3 prostate 53.7% | UACC-62 melanoma 66.6% | LOX IMVI melanoma 56.3% | SK-MEL-2 melanoma 94.3% | EKVX NSCLC 79.5% | SN12C renal 94.8% | TK-10 renal 146% | ACHN renal 95.6% | CAKI-1 renal 126% | A498 renal 118% | MOLT-4 leukemia 28.6%

CC(C)=CCNc1ncnc2c1ncn2C1OC(COP(=O)(O)O)C(O)C1O (configuration not stated)
inactive: HCT-15 colon 31.6% | HT29 colon 31.6% | SNB-75 CNS 65.2% | SNB-19 CNS 89.5% | PC-3 prostate 12% | SK-MEL-5 melanoma 81.1% | UACC-62 melanoma 69.6% | SK-MEL-28 melanoma 85.7% | SK-MEL-2 melanoma 69.4% | SN12C renal 32.4% | UO-31 renal 39.6% | ACHN renal 28.2% | CAKI-1 renal 16.3% | CCRF-CEM leukemia 11.4%
active: LOX IMVI melanoma -61.3% | A498 renal -7.75% | MOLT-4 leukemia 6.19%

O=C1/C(=C/c2ccccc2O)C(=S)SN1Cc1ccco1
inactive: HCT-15 colon 91.6% | HT29 colon 87.6% | SNB-75 CNS 70.2% | SNB-19 CNS 111% | PC-3 prostate 93.3% | SK-MEL-5 melanoma 95.8% | UACC-62 melanoma 94.4% | LOX IMVI melanoma 34.7% | SK-MEL-28 melanoma 92% | SK-MEL-2 melanoma 81.4% | SN12C renal 93.8% | UO-31 renal 84.4% | TK-10 renal 98.8% | ACHN renal 106% | CAKI-1 renal 119% | A498 renal 95.2% | CCRF-CEM leukemia 70.7% | MOLT-4 leukemia 99%

CC(=O)c1nn(-c2ccccc2)c(=Nc2ccccc2)cc1C
inactive: HCT-15 colon 93.9% | HT29 colon 95.5% | SNB-75 CNS 76.2% | SNB-19 CNS 92.4% | PC-3 prostate 80.3% | SK-MEL-5 melanoma 98.9% | UACC-62 melanoma 94.8% | LOX IMVI melanoma 98.4% | SK-MEL-28 melanoma 109% | SK-MEL-2 melanoma 114% | SN12C renal 97.7% | UO-31 renal 86.2% | TK-10 renal 104% | ACHN renal 86.7% | CAKI-1 renal 99.1% | A498 renal 103% | MOLT-4 leukemia 94.3%
